This note sets out measurements from PubChem BioAssay AID2016 (NMMLSC, 2009).

Molecules are shown by their SMILES. In all, about 330,000 compounds went through this assay and about 1,700 (0.52%) were called active. The full list was thinned out, with actives kept by preference. Unmarked numbers belong to inactive results.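 How the source made its calls: active means GFP response versus DMSO above a set limit, roughly screen mean plus 3 SD (cut at about 180% in these data); inconclusive means fewer than 70 cells counted for a yeast strain; inactive means the rest.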

A short description of the assay: modulators of MEP2-GFP levels in yeast, primary screen, S. cerevisiae, multiplex flow cytometry, MLPCN library (AID 2016).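 Further: median GFP fluorescence of the barcode-gated MEP2-GFP cells per well.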 The settings on record: S. cerevisiae MEP2-GFP strain, 3 h, at 10 µM, hits give high values, 100% = DMSO control level. (In general: Flow cytometry measures light scatter and fluorescence of single cells or particles in a stream.)
Consider `Cc1nn(Cc2ccccc2)c(C)c1NS(=O)(=O)c1ccccc1`, for which the GFP response vs DMSO was 111%.

As for `CCOC(=O)c1cnc(SCC(=O)Nc2ccccc2C(=O)OC)nc1N`, the GFP response vs DMSO is 98.3%.

Take `COc1ccc(OCc2ccc(-c3nc4ccccc4c(=O)n3N)o2)cc1`: the GFP response vs DMSO is 249% [may fluoresce violet] (active). In the case of `CSc1ccc(C#N)cc1NC(=O)c1cccc(Cl)c1` it was 102%; in that of `CC(=O)c1cccc(OCc2cc(C(=O)NC(C)Cc3cccnc3)no2)c1` (centres undefined), 92.2%; in that of `CCOC(=O)c1nnn(-c2nonc2-n2cccc2)c1CN1CCOCC1`, 92.2%. Turning to `O=C(NC1Cc2ccccc2C1)c1cc(COc2cccc(C(F)(F)F)c2)on1`, the GFP response vs DMSO is 104%. In the case of `O=[N+]([O-])c1cccc(/C=N/Nc2ncc(Br)cn2)c1` it was 239% (active); in that of `CC(NC(=S)NC1CCCCC1)C(c1ccccc1)N1CCOCC1` (centres undefined), 99.2%.

For `COCCN(C(=O)CCC(=O)Nc1ccccn1)C(C(=O)NCCC(C)C)c1ccc(OC)cc1` (centres undefined), the GFP response vs DMSO is 107%.

Turning to `O=c1c2c(nc3nc[nH]n13)CCC2`, the GFP response vs DMSO is 532% [may fluoresce violet] (active). Next, `COc1ccc(-n2nc(C(=O)NCC(=O)N3CCCCCC3)c3ccccc3c2=O)cc1Cl`: 107%; `COc1ccccc1C(=O)COC(=O)COc1ccc(C#N)cc1`: 114%. In the case of `O=C(CNC(=O)[C@@H]1Cc2ccccc2CN1)NC1CCCCC1` it was 99.4%; in that of `Cc1c(NC(=O)c2c([N+](=O)[O-])cnn2C)c(=O)n(-c2ccccc2)n1C`, 284% [may fluoresce violet] (active). In the case of `CCOc1ccc(NS(=O)(=O)c2ccc(C(=O)NCC(c3ccccc3OC)N3CCCC3)cc2)cc1` (centres undefined) it was 102%; in that of `Cn1c(COc2ccc(Cl)cc2)nc2ccccc2c1=O`, 102%. For the compound `COC(=O)CCSc1cc([N+](=O)[O-])cc2c1c(C1OCCS1)nn2-c1ccccc1` (centres undefined), the GFP response vs DMSO is 107%. In the case of `O=C(COc1ccc(-n2cnnn2)cc1)Nc1ccccc1Cl` it was 240% [may fluoresce violet] (active). In the case of `CCOC(=O)c1[nH]c(C)c(C(=O)OCC(=O)N2c3ccccc3CC2C)c1C` (centres undefined) it was 105%; in that of `CCS(=O)(=O)Nc1ccc(C2=NN(C(C)=O)C(c3cccs3)C2)cc1` (centres undefined), 107%; in that of `Cc1cc(C)cc(N(CC(=O)NC2CCCC2)C(=O)CCC(=O)Nc2cc(C)on2)c1`, 327% [may fluoresce violet] (active). Consider `COCCNC(=O)C(c1ccc(C)cc1)N(C(=O)CCC(=O)Nc1ccccn1)c1cccc(C)c1` (centres undefined), for which the GFP response vs DMSO was 107%. In the case of `Cc1cc(=O)oc2c3c(cc(OCC(=O)NCc4ccccn4)c12)OC(C)(C)CC3` it was 100%. Take `Cc1ccc2nc3c(cc(C(=O)NCCc4ccccc4)c(=N)n3CC3CCCO3)c(=O)n2c1` (centres undefined): the GFP response vs DMSO was 238% [may fluoresce violet] (active). In the case of `O=C(c1cccs1)N(Cc1cc2ccccc2[nH]c1=O)CC1CCCO1` (centres undefined) it was 103%. Next, `O=C(NC1CCCC1)C(=O)c1c[nH]c2ccccc12`: 90.7%; `CCCCc1c(O)nc2n(c1=O)CCS2`: 92.6%; `COc1ccc(-c2c(C(C)=O)c(C)nc3sc4c(=O)n(-c5ccc(C)cc5)nnc4c23)cc1`: 105%. In the case of `COc1ccc(CNC(=O)C2CCN(C(=O)c3ccccc3)CC2)cc1` it was 96.9%; in that of `Cc1ccc(N2C(=O)C3N=NN(CC(=O)N4N=C(c5cccc6ccccc56)CC4c4ccccc4)C3C2=O)cc1` (centres undefined), 102%; in that of `COc1ccccc1Nc1nnc(SC(C)C(=O)NC2CC2)s1` (centres undefined), 100%.

On to `O=C(O)c1ccc(S(=O)(=O)N2CCOCC2)o1`, for which the GFP response vs DMSO was 264% [may fluoresce violet] (active).

On to `Cc1ccc(OCC(=O)Nc2ccc(N3CCN(C(=O)c4ccco4)CC3)cc2)c(C)c1`, for which the GFP response vs DMSO is 229% [may fluoresce violet] (active). In the case of `CC(C)CC(CO)N1CCN(C(=O)c2ccc(Cl)cc2Cl)CCC1=O` (centres undefined) it was 96.1%.

Regarding `CCC(CO)Oc1cc(NC(=O)c2ccc(Cl)cc2)c2ncn(C(C)C)c2c1` (centres undefined), the GFP response vs DMSO was 102%. In the case of `O=C(C(Cc1ccccc1)n1cccc1)N1CCN(C2CCCCC2)CC1` (centres undefined) it was 96.8%; in that of `CCc1nc2ccccc2n(CCOCCOCCn2c(=O)c(CC)nc3ccccc32)c1=O`, 105%. Next, `O=C(Nc1ccc(F)cc1)C1CCCN(S(=O)(=O)c2ccc(-n3cnnn3)cc2)C1` (centres undefined): 106%; `O=C(Nc1nccs1)c1cc(S(=O)(=O)N2CCOCC2)c(Cl)cc1Cl`: 97.8%; `Cc1cc(C)cc(NC(=O)COc2coc(CN3CCN(c4ccccc4)CC3)cc2=O)c1`: 105%. As to `C/C(=N\NC(=O)c1cccnc1)c1ccc(-c2ccccc2)cc1`, the GFP response vs DMSO was 189% [may fluoresce violet] (active).

Regarding `O=c1c2c(nc3cc(-c4cccc(Cl)c4)[nH]n13)CCCC2`, the GFP response vs DMSO is 98.5%. Next, `O=C(N/N=C/c1ccc(Cl)c(Cl)c1)c1ccc2nc[nH]c2c1`: 97.5%.

On to `Cc1nc2ccccc2c(=O)n1NC(=O)c1ccccc1`, for which the GFP response vs DMSO is 99.1%. In the case of `COC(=O)/C(=C\Nc1ccccc1)NC(=O)c1ccc(Cl)cc1Cl` it was 91.1%; in that of `CC(C)(C)C(=O)/C(C#N)=C/c1ccc(O)cc1`, 95.4%; in that of `CC(C)(C)NC(=O)C(c1ccncc1)N(C(=O)CNC(=O)c1ccco1)c1ccc2c(c1)OCO2` (centres undefined), 111%. Next, `O=[N+]([O-])c1ccc(N2CCNCC2)cc1NCc1cccnc1`: 309% [may fluoresce violet] (active); `COc1ccc(-c2cn3cccnc3n2)cc1`: 101%; `O=C(CSc1ncccn1)NCCc1ccccc1`: 96.5%. Turning to `CCN1/C(=C\c2ccc3ccccc3[n+]2CC)Sc2cc(C)ccc21`, the GFP response vs DMSO was 1150% [may fluoresce green] (active). Next, `COc1ccc(CN2CCn3ncc(C(=O)Nc4ccc(Cl)cc4Cl)c3C2=O)cc1`: 107%. Regarding `O=[N+]([O-])c1ccc(N/N=C/c2ccccc2)cc1`, the GFP response vs DMSO is 102%. Consider `COc1ccc(CC(NC(C)=O)C(=O)NC2CCN(C(=O)c3ccc(OC)c(OC)c3)CC2)cc1OC` (centres undefined), for which the GFP response vs DMSO was 95.1%. For the compound `O=C1N(Cc2ccc3c(c2)OCO3)c2ccccc2C1(O)c1c[nH]c2ccccc12` (centres undefined), the GFP response vs DMSO is 104%.

For the compound `Cc1cccc2sc(N(CCCN(C)C)C(=O)CCS(=O)(=O)c3ccccc3)nc12`, the GFP response vs DMSO was 93.5%. Next, `Cc1cc(=O)oc2cc(OCC3CC(c4ccccc4Cl)=NO3)ccc12` (centres undefined): 100%; `Cc1cccc(Nc2nc3c(S(=O)(=O)c4ccccc4)nnn3c3ccccc23)c1C`: 1130% [may fluoresce green] (active). With `CCOC(=O)C1CCN(C(=O)Cc2c(C(=O)O)[nH]c3ccccc23)CC1`, the GFP response vs DMSO is 105%.

In the case of `COc1ccccc1C(=O)NCC(=O)OCC(=O)Nc1nnc(-c2ccccc2)o1`, the GFP response vs DMSO was 99.7%.

On to `COc1ccc(-c2nc3ccccc3c(=O)n2CCc2ccc(O)cc2)cc1`, for which the GFP response vs DMSO is 103%. In the case of `O=C(O)c1cc(S(=O)(=O)NC2CCCc3ccccc32)ccc1O` (centres undefined) it was 232% [may fluoresce violet] (active). In the case of `CCOC(=O)C1CCN(c2c(Nc3cc(C)cc(C)c3)c(=O)c2=O)CC1` it was 115%; in that of `CC1CC(C)CN(CCCNC(=O)c2csc3c2CCCCC3)C1` (centres undefined), 103%. Next, `CC1CC(NC(=O)/C(C#N)=C/c2ccc[nH]2)CC(C)(C)C1` (centres undefined): 90.7%. As to `O=C(COC(=O)c1ccc(O)cc1O)c1ccc2c(c1)OCCO2`, the GFP response vs DMSO was 110%. Regarding `Cc1ccc(SCc2cc(=O)[nH]c(N3CCCCC3)n2)cc1`, the GFP response vs DMSO was 96.5%. Next, `O=C(CC1SC(=Nc2ccccc2F)N(CCN2CCOCC2)C1=O)Nc1ccc(F)cc1F` (centres undefined): 177% (active); `CCc1ccccc1S(=O)(=O)Cc1ccc(C(=O)NCCc2ccccc2)o1`: 109%. `CCOC(=O)c1cnc(SCC(=O)NCc2ccco2)nc1N`: the GFP response vs DMSO is 222% (active). With `CCN1CCN(C(=O)N[C@@H](C(=O)N[C@@H]2C(=O)N3C(C(=O)O)=C(CSc4nnnn4C)CS[C@H]23)c2ccc(O)cc2)C(=O)C1=O`, the GFP response vs DMSO was 94.9%. In the case of `CCc1noc(C)c1C(=O)NNC(=O)c1ccc(F)cc1` it was 100%; in that of `Cc1ccc(C2(c3ccc(C)cc3)NC(=O)N(Cc3c(C)noc3C)C2=O)cc1`, 91.9%; in that of `COc1ccc(CSc2nnnn2-c2ccc(C(=O)O)cc2)cc1`, 114%. Turning to `COc1ccccc1OCCCC(=O)Nc1ccc2c(c1)OCCO2`, the GFP response vs DMSO was 92.3%.

Take `COC(=O)C[n+]1cccc2ccccc21`: the GFP response vs DMSO is 221% (active). Next, `CCCCCCNCCn1cnc2c(N)ncnc21`: 97.1%; `Cc1cc(C)c2c(-c3ccc(F)cc3)c(C#N)c(=O)n(C)c2n1`: 95.2%. Turning to `CCC(C)(C)c1ccc(OCC(=O)N(C)C)c(C(C)(C)CC)c1`, the GFP response vs DMSO is 108%.

`CCOc1ccc(Br)cc1CSC(=N)N`: the GFP response vs DMSO is 103%. Next, `O=C(Nc1ccc(N2CCOCC2)c(Cl)c1)c1ccc(S(=O)(=O)N2CCOCC2)cc1`: 95.7%; `Cc1cccc(NC(=O)c2ccc3nsnc3c2)c1C`: 100%. Next, `Cc1cccc(NC(=O)N2CCCCCC2)c1C`: 98.3%; `O=C(O)c1cccc2c1C(=O)N(C1CCCC1)C2`: 97.4%; `NC(=O)COC(=O)c1ccc2c(c1)C(=O)N(Cc1ccco1)C2=O`: 103%. As for `Cc1ccccc1S(=O)(=O)Cc1ccc(C(=O)NCCN2CCCCC2C)o1` (centres undefined), the GFP response vs DMSO was 460% [may fluoresce violet] (active). In the case of `CCn1c(C)nc2c1C(=O)c1ccccc1C2=O` it was 93.7%; in that of `COCCN1C(=O)N[C@@H](CCc2ccccc2)[C@H](C(C)=O)[C@H]1C`, 86.4%.
